The values below come from PubChem BioAssay AID372 (MTDP, 2006).

Screen size: about 100,000 compounds; about 770 (0.77%) were called active. Shown is part of a subset that was picked to be rich in actives. Values without a mark were called inactive. Cut-off read from the data, not from the text of the source: active = inhibition above about 50%; inactive = the rest.

The assay has as its target Gag-Pol polyprotein (Human immunodeficiency virus type 1 group M subtype B (isolate HXB2)) (UniProt P04585). As to the kind of experiment: RNase H inhibition, HIV 1 Gag Pol polyprotein, FRET biochemical assay, screening (AID 372). The settings on record: HIV-1 RT RNase H, FRET RNA/DNA substrate fluorescence; at 10 µM; stronger effect = higher value.
`Cc1cc(C)cc(OC(=O)Cn2c(=O)sc3cccc(Cl)c32)c1`: the inhibition is 11%.
Next, `O=S(=O)(NCCSCc1ccccc1)c1ccc(Cl)cc1`: 15%.
Next, `NC(=O)Cn1cc(/C=C2/C(=O)NC(=O)N(Cc3ccco3)C2=O)c2ccccc21`: 0%; `O=C(Nc1ccc2oc(-c3ccc(I)cc3)nc2c1)c1ccc2c(c1)OCCO2`: 15%; `Cc1cc(C)nc(SCC(=O)c2ccc(O)c(O)c2)n1`: 74% (active).
Next, `COCCCNC(=O)COc1ccc(Cl)cc1C`: 10%; `O=C1S/C(=C/c2cccc(Br)c2)C(=O)N1c1ccccc1`: 12%; `Cc1cc(/C=C2/SC(=S)NC2=O)c(C)n1-c1ccc(Cl)c(Cl)c1`: 53% (active).
For the compound `Cc1ccc(S(=O)(=O)N2CCC(CN3C(=O)c4cccc5cccc(c45)C3=O)CC2)cc1`, the inhibition was 25%.
In the case of `Cc1cc(C=C2C(=O)NC(=S)NC2=O)c(C)n1-c1ccc(Cl)c(Cl)c1`, the inhibition was 55% (active).
`Cc1c(O)ccc2c(=O)c(-c3ccccc3Cl)coc12`: the inhibition was 9%.
In the case of `Cc1cccc2c(Nc3ccccc3)c3ccccc3nc12`, the inhibition was 17%.
As for `COc1ccc(Br)cc1C(=O)NC(=S)Nc1ccc(Cl)cn1`, the inhibition is 53% (active).
Turning to `CC1=NN(c2ccccc2)C(=O)C1C(c1ccc([N+](=O)[O-])cc1)C1C(=O)N(c2ccccc2)N=C1C` (stereo not drawn), the inhibition was 4%.
Regarding `CN1C(=O)S/C(=C/c2ccc(OCc3ccccc3C#N)c(Br)c2)C1=O`, the inhibition is 39%.
`CCc1c(C)sc(NC(=O)c2cccc(Br)c2)c1C(=O)OC`: the inhibition was 16%.
For `Cc1ccc(-n2c(O)c(/C=C3\C=Nc4ccccc43)c(=O)[nH]c2=S)cc1`, the inhibition was 15%.
As for `Cc1c(C(=O)Oc2ccc3c(c2)C(C)CC(C)(C)N3)cccc1[N+](=O)[O-]` (stereo not drawn), the inhibition was 21%.
Next, `CCc1c(C#N)c(N)nc(SCC(=O)c2ccc(C)cc2)c1C#N`: 13%; `COc1ccc(C)cc1NC(=O)C(=O)NCc1ccc(Cl)cc1`: 44%.
For the compound `COc1cc(/C=C2\SC(=S)NC2=O)ccc1OS(=O)(=O)c1ccc(C)cc1`, the inhibition is 24%.
Next, `COc1ccc(/C=C/c2nc3sc4c(c3c(=O)o2)CCCC4)cc1`: 14%; `COc1ccc2ccccc2c1/C=C1\C(=O)NC(=O)N(Cc2ccccc2)C1=O`: 40%.
